Laboratory results published in PubChem BioAssay (EPA / NIEHS).
Values joined by “and” are separate entries in the source; they are usually repeats but may differ in a detail not shown here. Equal values may be shown once. Some structures have more than one record in an assay (separate samples or runs), and their calls can disagree. Active and inactive are the calls of the source. How the source made its calls: active means hit-call score of the fitted dose curve at least 0.9, where 1 is the maximum; inactive means score below 0.9.

Assays:
[1] = read-out: Actin alpha 1 (ACTA1), ACTA1 (gene 58); assay: BSK_MyoF_ACTA1: BioMAP Diversity Plus: MyoF Assay for Actin alpha 1 (ACTA1) Biomarker Activity (AID 2284244); conditions: primary human lung fibroblasts
Procedure, shortened: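 MyoF fibroblast system (human lung); a-SMA quantified via ELISA at 24 h; DMSO-normalised, gain-of-signal endpoint.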

[2] = read-out: Interleukin 2 (IL2), IL2 (gene 3558); assay: BSK_BT_xIL2: BioMAP Diversity Plus: BT Assay for Interleukin 2 (IL2) Biomarker Activity (AID 2284245); conditions: primary human B cells with PBMC
Procedure, shortened: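 Co-cultures of primary human B cells and PBMC are treated with chemical and sampled at 24 h. IL-2 secretion is quantified by Luminex xMAP, with DMSO-treated wells as baseline.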

[3] = read-out: Basic fibroblast growth factor (bFGF), FGF2 (gene 2247); assay: BSK_MyoF_bFGF: BioMAP Diversity Plus: MyoF Assay for Basic fibroblast growth factor (bFGF) Biomarker Activity (AID 2284246); conditions: primary human lung fibroblasts
Procedure, shortened: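 Fibroblasts from human lung, 24 h dosing. bFGF by ELISA; gain of signal over DMSO.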

[4] = read-out: Collagen IV, COL4A1 (gene 1282); assay: BSK_MyoF_CollagenIV: BioMAP Diversity Plus: MyoF Assay for Collagen IV Biomarker Activity (AID 2284247); conditions: primary human lung fibroblasts
Procedure, shortened: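 Lung fibroblasts (human primary) treated with chemicals were assayed after 24 h for Collagen IV using an ELISA, with DMSO serving as negative control and baseline for a positive-direction fit.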

[5] = read-out: Monokine induced gamma interferon (MIG), CXCL9 (gene 4283); assay: BSK_KF3CT_MIG: BioMAP Diversity Plus: KF3CT Assay for Monokine induced gamma interferon (MIG) Biomarker Activity (AID 2284248); conditions: primary human keratinocytes with fibroblasts
Procedure, shortened: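 Human keratinocyte–foreskin fibroblast co-culture; MIG measured by ELISA 24 h after chemical dosing, fitted upward versus DMSO. Cytotoxicity was assessed in parallel cultures by SRB total-protein staining read at 560 nm.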

[6] = read-out: Vascular cell adhesion molecule 1 (VCAM1), VCAM1 (gene 7412); assay: BSK_BF4T_VCAM1: BioMAP Diversity Plus: BF4T Assay for Vascular cell adhesion molecule 1 (VCAM1) Biomarker Activity (AID 2284249); conditions: primary human bronchial epithelial cells with fibroblasts
Procedure, shortened: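 Cell-surface VCAM-1 quantified by ELISA after 24 h chemical exposure of human bronchial epithelial/dermal fibroblast co-cultures, with SRB staining in parallel wells for cytotoxicity; DMSO baseline, positive-direction fitting.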

[7] = read-out: Collagen I, COL1A1 (gene 1277); assay: BSK_hDFCGF_CollagenI: BioMAP Diversity Plus: hDFCGF Assay for Collagen I Biomarker Activity (AID 2284250); conditions: primary human foreskin fibroblasts
Procedure, shortened: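 Readout: Collagen I by ELISA after 24 h compound treatment of primary human foreskin fibroblasts. Endpoint analysed for increases relative to DMSO; total protein by SRB in parallel wells flagged cytotoxicity.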

[8] = read-out: Interferon-inducible T-cell alpha chemoattractant (ITAC), CXCL11 (gene 6373); assay: BSK_hDFCGF_ITAC: BioMAP Diversity Plus: hDFCGF Assay for Interferon-inducible T-cell alpha chemoattractant (ITAC) Biomarker Activity (AID 2284251); conditions: primary human foreskin fibroblasts
Procedure, shortened: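 I-TAC levels were read by ELISA on human dermal foreskin fibroblast primary cultures 24 h after dosing, analysed against DMSO in the positive direction. Cytotoxicity was assessed alongside by sulforhodamine B total-protein staining.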

[9] = read-out: Plasminogen activator inhibitor-1 (PAI1), SERPINE1 (gene 5054); assay: BSK_KF3CT_PAI1: BioMAP Diversity Plus: KF3CT Assay for Plasminogen activator inhibitor-1 (PAI1) Biomarker Activity (AID 2284252); conditions: primary human keratinocytes with fibroblasts
Procedure, shortened: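 In this co-culture of primary human keratinocytes and foreskin fibroblasts, PAI-1 was measured by ELISA at 24 h and fitted upward from DMSO.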

[10] = read-out: Monocyte Chemoattractant Protein-1 (MCP1), CCL2 (gene 6347); assay: BSK_IMphg_MCP1: BioMAP Diversity Plus: IMphg Assay for Monocyte Chemoattractant Protein-1 (MCP1) Biomarker Activity (AID 2284253); conditions: primary human endothelial cells with macrophages
Procedure, shortened: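 ELISA readout of MCP-1 at 24 hours in IMphg co-cultures of venular endothelial cells and macrophages, normalised to DMSO; parallel cultures stained with sulforhodamine B for overt cytotoxicity.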

Measured: AC50

C=C(C)C(=O)OCCC(F)(F)C(F)(F)C(F)(F)C(F)(F)C(F)(C(F)(F)F)C(F)(F)F
inactive: all assays above

OCC(F)(F)C(F)(F)C(F)(F)C(F)(F)C(F)(F)C(F)F
inactive: all assays above

CCO[Si](CCC(F)(F)C(F)(F)C(F)(F)C(F)(F)C(F)(F)C(F)(F)F)(OCC)OCC
not listed: [10]
inactive: all other assays above

C#C[C@]1(O)CC[C@H]2[C@@H]3CCc4cc(OC)ccc4[C@H]3CC[C@@]21C
inactive: [1] | [2] | [3] | [4]

CC(CCl)OP(=O)(OC(C)CCl)OC(C)CCl (stereo not given)
inactive: [1] | [2] | [3] | [4]

CCc1c(Br)c(Br)c(Br)c(Br)c1Br
inactive: [1] | [2] | [3] | [4]

O=S(=O)(OCCOC(F)(F)F)C(F)(F)F
not listed: [10]
inactive: all other assays above

O=C(O)C(F)(F)C(F)(F)C(F)(F)C(F)(F)C(F)(F)C(F)(F)C(F)(F)C(F)(F)Cl
active: [1] 50.7 µM and 43.8 µM | [4] 7.89 µM | [5] 45.7 µM and 54.2 µM | [8] 29 µM and 36.7 µM | [9] 32.8 µM and 37.8 µM
inactive: [2] | [3] | [4] | [7]

Cc1ccc(S(=O)(=O)OCC(F)(F)C(F)(F)C(F)(F)C(F)(F)C(F)(F)C(F)F)cc1
inactive: all assays above

CCN(CC)c1ccc2c(C)cc(=O)oc2c1
inactive: [1] | [2] | [3] | [4]

CCCCNc1ccccc1
inactive: [1] | [2] | [3] | [4]

O[Si](c1ccccc1)(c1ccccc1)c1ccccc1
inactive: [3] | [4]
active: [1] 20 µM | [2] 31.3 µM

Oc1ccc(Nc2ccccc2)cc1
inactive: [1] | [3] | [4]
active: [2] 37.2 µM

FC(F)(F)C(F)(F)C(F)(F)C(F)(F)C(F)(F)CCI
active: [8] 30 µM and 40.9 µM
inactive: all other assays above

CO[Si](OC)(c1ccccc1)c1ccccc1
inactive: [2] | [3] | [4]
active: [1] 30.8 µM

CS(C)(=O)=O
inactive: [1] | [2] | [3] | [4]

CCCCCCCOC(=O)c1ccccc1C(=O)OCCCCCCC
active: [2] 17.5 µM
inactive: [1] | [3] | [4]

O=P(O)(O)OCCC(F)(F)C(F)(F)C(F)(F)C(F)(F)C(F)(F)C(F)(F)F
active: [8] 5.83 µM
inactive: [1] | [2] | [3] | [4] | [5] | [6] | [7] | [8] | [9]

FC(F)(F)C(F)(F)C(F)(F)C(F)(F)C(F)(F)C(F)(F)C(F)(F)Br
inactive: all assays above

FC(F)(F)C(F)(F)C(F)(F)C(F)(F)C(F)(F)C(F)(F)CC1CO1 (stereo not given)
not listed: [10]
inactive: all other assays above

N=C(N)C(F)(F)C(F)(F)C(F)(F)C(F)(F)C(F)(F)C(F)(F)C(F)(F)F
active: [2] 45.7 µM | [7] 30 µM | [8] 57.6 µM and 52.7 µM
inactive: [1] | [2] | [3] | [4] | [5] | [7] | [9]

CCc1ccc(C(c2ccc(CC)cc2)C(Cl)Cl)cc1
active: [1] 7.07 µM | [2] 30.3 µM | [3] 28.9 µM
inactive: [4]

Nc1ccc([N+](=O)[O-])cc1O
inactive: [1] | [2] | [3] | [4]

C=CC/C=C/C/C=C/C/C=C/C
inactive: [1] | [2] | [3] | [4]

FC(F)(Br)C(F)(F)C(F)(F)C(F)(F)C(F)(F)C(F)(F)Br
not listed: [10]
inactive: all other assays above

CCCCCCCCCCCCCCCC[N+](C)(C)Cc1ccccc1
active: [1] 1.36 µM | [2] 2.01 µM | [3] 2.02 µM | [4] 3.21 µM

CCCCOCCOCCOC(=O)CCCCC(=O)OCCOCCOCCCC
inactive: [1] | [2] | [3] | [4]

CCCCCCC(C)OC(=O)CCCCC(=O)OC(C)CCCCCC (stereo not given)
inactive: [1] | [2] | [3] | [4]

O=C(O)C(F)(F)C(F)(F)C(F)(F)C(F)(F)C(F)(F)C(F)(F)C(F)(F)C(F)(F)C(F)(F)C(F)(F)C(F)(F)C(F)(F)F
inactive: [1] | [2] | [3] | [4] | [5] | [7] | [8] | [9]
active: [1] 0.786 µM | [5] 20.5 µM | [8] 3.49 µM

OCCCC(F)(F)C(F)(F)C(F)(F)C(F)(F)C(F)(F)C(F)(F)C(F)(F)F
active: [1] 37.7 µM and 44.6 µM | [2] 20.5 µM and 33.2 µM | [3] 50.9 µM and 57.8 µM | [4] 49.5 µM and 48.3 µM | [5] 25.7 µM and 54.8 µM | [6] 38.1 µM and 42.2 µM | [7] 15.8 µM and 7.13 µM | [8] 13 µM and 11.8 µM | [9] 21.7 µM and 46.1 µM

O=C(O)C(F)(F)C(F)(F)C(F)(F)C(F)(F)F
not listed: [10]
inactive: all other assays above

FC(F)(F)C(F)(F)C(F)(F)CI
inactive: [1] | [2] | [3] | [4] | [5] | [6] | [7] | [8] | [9]
active: [8] 0.22 µM

FC(F)(F)C(F)(F)CNCC(F)(F)C(F)(F)F
not listed: [10]
inactive: all other assays above

OCC(F)(F)C(F)(F)C(F)(F)C(F)(F)C(F)(F)C(F)(F)F
inactive: [1] | [2] | [3] | [4] | [5] | [7] | [8] | [9]
active: [8] 49.4 µM

CC(=O)Nc1ccc(N=Nc2cc(C)ccc2O)cc1
inactive: [1] | [2] | [3]
active: [4] 10.6 µM

FC(F)(F)C(F)(F)C(F)(F)C(F)(F)C(F)(F)C(F)(F)C(F)(F)C(F)(F)CCS
not listed: [6] | [10]
inactive: all other assays above

FC(F)(F)C(F)(F)C(F)(F)C(F)(F)CCI
not listed: [6]
inactive: all other assays above

OCC(F)(F)C(F)(F)C(F)(F)F
not listed: [6] | [10]
inactive: all other assays above
